Consider 13 compounds from PubChem BioAssay (NCATS).

The nature of assay [1]: NCATS anti-infectives library activity on HEK293 viability as a counter-qHTS vs the C. elegans viability qHTS (AID 1745854).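 Note: HEK293 cells exposed to compounds for 24 hr before the viability read.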 To be noted: HEK293 viability counter-screen; series mostly up to 41.8 µM. An outline of the steps:
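Cytotoxicity in human HEK293 cells is measured by ATP-dependent CellTiter-Glo luminescence following a 24 hr incubation with titrated library compounds at 37C. Top final concentration is 41.7 uM.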

Assay [2] in a line: NCATS anti-infectives library activity on the primary C. elegans qHTS viability assay (AID 1745855; calls by dose curve; note: potency is the fitted concentration of half-maximal effect). To be noted: C. elegans worm area imaging, day 7; series mostly up to 41.8 µM. Summed up:
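Viability is taken from GFP fluorescence of PE254-GFP-FLuc C. elegans imaged by laser cytometry over 7 days. Ten L1 worms per well grow at 21 °C on TOP10 E. coli capsules with titrated compound; levamisole marks toxicity.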
(In general: In qHTS, concentration-response curves come from the screen itself.)

The target in assay [3] is Metallo-beta-lactamase type 2 (Klebsiella pneumoniae) (UniProt C7C422). Kind of assay: qHTS to identify inhibitors of the New Delhi Metallo-beta-lactamase (NDM): assay validation screen against the NCATS LOPAC Collection (AID 1794843). To be noted: NDM-1 enzyme, nitrocefin hydrolysis, absorbance 485 nm; series mostly up to 38.4 µM. Summed up: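 Absorbance at 485 nm from nitrocefin turnover (50 uM solution added), read at plateau, gives the read-out. Compounds in DMSO were incubated first with 2 nM final NDM-1 in pH 7.0 HEPES buffer containing 1 uM ZnSO4 and 0.01% Tween20.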

The target of assay [4] is Glutathione peroxidase 1 (Homo sapiens) (UniProt P07203). Kind of assay: Primary qHTS Assay for Inhibitors of Recombinant Selenoprotein Glutathione Peroxidase 1 (GPX1) (AID 1845191). Note: nearly all actives have a fitted effect of over 65% in size. Note: potency is the fitted concentration of half-maximal effect. To be noted: recombinant GPX1, GR-coupled NADPH fluorescence, 15 min; series mostly up to 48.8 µM. Summed up:
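Recombinant GPX1 (10 nM final) was preincubated with compound for 30 min at room temperature, then reacted with 1 mM GSH, 0.5 mM CHP, 0.5 mM NADPH and 100 nM glutathione reductase; NADPH fluorescence (340/450 nm) was read at 0 and 15 min.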

Assay [5] concerns the target Phenylethanolamine N-methyltransferase (Homo sapiens) (UniProt P11086). Kind of assay: Confirmatory Screen for Target Class Profiling of Small Molecule Inhibitors of Methyltransferases (AID 1745852). The conditions noted are these: MTase-Glo luminescence, SAH detection, recombinant enzyme; measured here: PNMT max response; stronger effect = lower value.

Records with an inconclusive call do not appear. Entries that show only a call come without a potency. A structure can be active in one record and inactive in another. Active and inactive are the calls of the source. Unless noted, calls come from the whole dose curve; as a rule, active = well fitted curve in the direction sought with a large enough effect; inconclusive = small, poorly fitted or top-dose-only effect, or another doubt; inactive = no such curve, though single readings can be large; an effect the other way counts as inactive or inconclusive.

Glutathione peroxidase 1 (Homo sapiens), sequence (P07203 whole entry, looked up): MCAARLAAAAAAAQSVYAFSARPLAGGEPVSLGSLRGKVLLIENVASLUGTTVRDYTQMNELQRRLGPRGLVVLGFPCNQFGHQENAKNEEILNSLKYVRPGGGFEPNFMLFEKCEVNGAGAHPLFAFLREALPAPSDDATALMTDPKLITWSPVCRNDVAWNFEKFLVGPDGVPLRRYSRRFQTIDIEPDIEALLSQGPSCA
Metallo-beta-lactamase type 2 (Klebsiella pneumoniae), sequence (C7C422 whole entry, looked up): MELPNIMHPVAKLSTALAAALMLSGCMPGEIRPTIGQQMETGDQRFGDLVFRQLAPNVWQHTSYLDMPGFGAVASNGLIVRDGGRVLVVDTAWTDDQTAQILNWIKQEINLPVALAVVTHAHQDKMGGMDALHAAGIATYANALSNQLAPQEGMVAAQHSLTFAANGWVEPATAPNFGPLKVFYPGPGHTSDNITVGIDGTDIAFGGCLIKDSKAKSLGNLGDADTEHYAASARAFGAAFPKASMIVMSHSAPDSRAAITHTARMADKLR
Phenylethanolamine N-methyltransferase (Homo sapiens), sequence (P11086 whole entry, looked up): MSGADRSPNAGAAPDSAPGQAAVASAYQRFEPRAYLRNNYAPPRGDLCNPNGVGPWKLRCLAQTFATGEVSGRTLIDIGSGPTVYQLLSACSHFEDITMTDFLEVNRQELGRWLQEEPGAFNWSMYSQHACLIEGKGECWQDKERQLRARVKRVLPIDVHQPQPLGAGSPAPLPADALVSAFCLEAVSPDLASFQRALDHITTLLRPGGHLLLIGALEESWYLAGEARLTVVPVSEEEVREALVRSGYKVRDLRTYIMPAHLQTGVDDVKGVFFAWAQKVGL

Consider `CC(=O)OCC(CCn1cnc2cnc(N)nc21)COC(C)=O`, for which the Potency entry in assay [1], in assay [2] and in assay [4] was “inactive” throughout. In assay [3], the outcome is “inactive”.
As to `NS(=O)(=O)c1cc2c(cc1Cl)NCNS2(=O)=O`, the Potency entry in assay [1] and in assay [4] was “inactive” in each case. The outcome in assay [3] is “inactive”.
Consider `C[C@H]1c2cccc(O)c2C(O)=C2C(=O)[C@]3(O)C(O)=C(C(N)=O)C(=O)[C@@H](N(C)C)[C@@H]3[C@@H](O)[C@@H]21`, for which the Potency result in assay [1] and in assay [4] was “inactive” each time. Also, in assay [2], the Potency is 1.15 µM (active). The outcome in assay [3] is “inactive”.
On to `NCCS(=O)(=O)O`, for which the outcome in assay [3] was “inactive”. Besides, the Potency result in assay [4] is “inactive”.
Regarding `Cc1cn([C@H]2C=C[C@@H](CO)O2)c(=O)[nH]c1=O`, the Potency entry in assay [1] and in assay [4] was “inactive” each time. In assay [3], the outcome was “inactive”.
On to `CC#C[C@]1(O)CC[C@H]2[C@@H]3CCC4=CC(=O)CCC4=C3[C@@H](c3ccc(N(C)C)cc3)C[C@@]21C`, for which the outcome in assay [3] was “inactive”. Also, in assay [4], the Potency result was “inactive”.
Take `COc1ccccc1OCC(O)CN1CCN(CC(=O)Nc2c(C)cccc2C)CC1` (configuration not stated): the Potency result in assay [1] and in assay [4] was “inactive” each time.
Turning to `NC(CO)C(=O)NNCc1ccc(O)c(O)c1O` (configuration not stated), in assay [3], the outcome is “inactive”. The Potency entry in assay [4] was “inactive”.
On to `COc1cc2nc(N3CCN(C(=O)C4COc5ccccc5O4)CC3)nc(N)c2cc1OC` (configuration not stated), for which the Potency result in assay [1] is “inactive”. Besides, the Potency in assay [2] is 23 µM (active); in assay [4], 18 µM (active) and inactive. Besides, the outcome in assay [3] is “inactive”.
In the case of `COc1cc2nc(N3CCN(C(=O)c4ccco4)CC3)nc(N)c2cc1OC`, the outcome in assay [3] is “inactive”.
As to `CN(C)CCC=C1c2ccccc2C=Cc2ccccc21`, in assay [5], the activity was found to be 7.91%. The outcome in assay [3] is “inactive”. Besides, the Potency result in assay [4] is “inactive”.
Consider `CN(C)C(=O)C(CCN1CCC(O)(c2ccc(Cl)cc2)CC1)(c1ccccc1)c1ccccc1`, for which the activity in assay [5] was -5.06%. The Potency result in assay [2] and in assay [4] was “inactive” each time. In addition, the outcome in assay [3] was “inactive”.
On to `CC(C)(Oc1ccc(C2CC2(Cl)Cl)cc1)C(=O)O` (configuration not stated), for which the Potency result in assay [1] and in assay [4] was “inactive” throughout. In addition, in assay [3], the outcome was “inactive”.
